Most compounds without a hit are left out; they make up all but 28% or so of the library.
D1 mod = allosteric modulators of human D1 dopamine receptor; P21728; HEK293 D1, CRE-luciferase, dopamine EC30 potentiation; actives deviate in either direction; B-score at 10 µM; 58,000 compounds, 5.9% hits; AID 641;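 active = luminescence count or its row- and column-corrected plate score outside the 99.7% band of the plate's sample wells, on either side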
CYP2C9 act = CYP2C9 (human) activation. P11712. recombinant CYP2C9, luciferin-H conversion, luminescence; hits give high values; factor 1 = untreated enzyme, 0 = blocked. activation factor at 5 µM. 96,000 compounds, 1.4% hits. AID 1024;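 active = activation factor of 2 or more for CYP2C9 at a 5 µM dose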;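 note: 0 = sulfaphenazole-blocked wells and 1 = vehicle-only wells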
CYP2C9 inhib = blocks human cytochrome P450 2C9 | P11712 | CYP2C9 Supersomes, luciferin-H conversion, luminescence | inhibition, % at 5 µM | 96,000 compounds, 20% hits | AID 777;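 active = blocking of liver enzyme CYP2C9 beyond about 50% at 5 µM, limit read from the data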
CYP2C19 act = increases human CYP2C19 enzyme activity. P33261. activation factor at 5 µM. 96,000 tested, under 10 active. recombinant CYP2C19, luciferin-H EGE luminescence; hits give high values; 0 = fully inhibited enzyme, 1 = untreated enzyme;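 active = activation factor of at least 2 at 5 µM in the primary screen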;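 note: 0 = wells with 2.5 mM tranylcypromine and 1 = vehicle-only wells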
CYP2C19 inhib = human CYP2C19 inhibition | 96,000 compounds, 21% hits | inhibition, % at 5 µM | CYP2C19 Supersomes, luciferin-H EGE luminescence, 30 min | P33261 | AID 778;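 active = CYP2C19 inhibition above a set limit at 5 µM in the primary screen, cut at about 50% in these data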;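 note: plate controls were negative control wells for no effect and 2.5 mM tranylcypromine positive control for full effect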
DAT uptake mod = human DAT dopamine uptake with cocaine, either direction; B-score at 10 µM; 110,000 compounds, 1.3% hits; AID 449768; LLC-PK1 hDAT cells, [14C]-dopamine uptake with cocaine IC80; actives deviate in either direction; Q01959;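 active = Z score or B-score, a plate-position-corrected score, falls beyond the plate's 99.7% confidence bounds, in either direction; inactive = both scores lie inside the 99.7% bounds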;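 note: scored against the spread of the other compound wells on the same plate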
Target sequence (Q01959 whole entry, looked up): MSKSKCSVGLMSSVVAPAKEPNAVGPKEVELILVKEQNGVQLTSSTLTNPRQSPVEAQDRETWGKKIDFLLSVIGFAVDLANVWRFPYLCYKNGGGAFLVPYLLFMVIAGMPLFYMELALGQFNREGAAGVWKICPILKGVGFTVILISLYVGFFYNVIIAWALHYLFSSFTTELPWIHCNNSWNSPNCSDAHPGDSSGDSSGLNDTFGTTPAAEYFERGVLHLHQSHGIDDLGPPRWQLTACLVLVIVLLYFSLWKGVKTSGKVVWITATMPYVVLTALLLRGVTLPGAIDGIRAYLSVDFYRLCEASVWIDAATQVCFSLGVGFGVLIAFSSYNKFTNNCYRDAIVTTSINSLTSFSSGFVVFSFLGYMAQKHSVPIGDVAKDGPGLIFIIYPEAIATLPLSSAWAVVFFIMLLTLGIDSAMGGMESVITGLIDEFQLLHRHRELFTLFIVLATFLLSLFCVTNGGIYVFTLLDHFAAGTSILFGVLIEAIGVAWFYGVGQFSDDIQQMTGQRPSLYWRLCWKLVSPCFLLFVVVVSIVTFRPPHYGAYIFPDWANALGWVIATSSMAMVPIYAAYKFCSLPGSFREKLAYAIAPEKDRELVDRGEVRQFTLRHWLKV
Numbers without * were called inactive; . = no result shown.

SMILES	D1 mod	CYP2C9 act	CYP2C9 inhib	CYP2C19 act	CYP2C19 inhib	DAT uptake mod
O=C(Cc1ncc(C(F)(F)F)cc1Cl)Nc1ccc(F)cc1	.	0.9	10	0.1	91*	-0.33
CN(C)CCCOC(=O)C1c2ccccc2Oc2ccccc21	.	1.2	-23	0.3	74*	-0.045
Cc1cc(S(=O)(=O)N(C)CCc2ccccc2)ccc1-n1cnnn1	0.77	0.7	26	0.4	57*	-0.09
NCCN1CCN(CCN)CC1	0.04	0.9	7	1.1	-15	0.86
COc1ccc(C)cc1N(CC(=O)Nc1cccc(N(C)S(C)(=O)=O)c1)S(C)(=O)=O	0.00059	0.7	30	0.8	20	0.0042
COCCn1c(SCC(=O)Nc2ccc3c(c2)OCCO3)nc2c(c1=O)SC(C)C2 (stereo unspecified)	1.9	.	.	.	.	0.27
CCCCC(=O)Nc1nn(CC(C)C)c2nc3ccccc3cc12	.	0.7	29	0.7	30	0.25
CC(=O)OC(C)(C)C#CCN1CCCC1	.	1.1	-11	1.1	-10	-0.02
C=C1CC2C=C(NC(C)=O)CC(C1)C2 (stereo unspecified)	0.27	1	4	0.8	20	0.56
Cc1ccc(C)c(S(=O)(=O)NCc2ccc(C(=O)NCc3ccccn3)cc2)c1	.	0.1	89*	0.1	89*	1.3
COC(=O)[C@@H]1C[C@@]2(O)[C@H](O)[C@H](O)[C@H](O)C[C@H]2N1CC(c1ccccc1)c1ccccc1	.	.	.	.	.	-1.1
Cc1nn(C(=O)c2ccc3c(c2)OCO3)c(N)c1-c1ccccc1	-5.7*	0.5	53*	1.1	-9	0.26
O=C1c2ccccc2C(=O)N1CCc1ccccn1	0.33	0.9	10	0.2	84*	0.16
CCC(C)(C)n1nnnc1C(c1cc2ccc(OC)cc2[nH]c1=O)N1CCc2ccccc2C1 (stereo unspecified)	0.84	0.3	73*	0.8	18	1.7
COc1cc(C2C(C(C)=O)=C(C)Nc3ncnn32)ccc1O (stereo unspecified)	-0.12	1.1	-6	1.1	-14	2.9
COc1ccccc1C(=O)NC(=S)N1CCCc2ccccc21	.	1.6	-55	0.5	49	-0.16
Cc1c(Cc2ccccc2)c(=O)oc2c(C)c(OCc3nn[nH]n3)ccc12	-0.66	0.2	81*	1	-1	0.23
COCCn1c(=O)c2c3c(sc2n(CC(N)=O)c1=O)CCCC3	0.3	.	.	.	.	.
O=C(OCc1ccc(Cl)cc1Cl)c1ccncc1	.	0.6	44	0.3	69*	-1.3
C=CCn1c(C)nc2c(c1=O)c1nc3ccccc3nc1n2-c1ccc(C)cc1	0.4	.	.	.	.	.
CCCN(CCC)CCNc1c(N2CCN(C(=O)OCC)CC2)c(=O)c1=O	.	1.1	-13	1.1	-12	0.51
COc1cc(Sc2ccc(C)cc2)c(OC)cc1N	0.98	0.6	35	0.3	68*	0.043
Cc1ccccc1N1C(=O)N(c2cccc(C(F)(F)F)c2)C2CS(=O)(=O)CC21 (stereo unspecified)	0.24	0.8	20	0.4	63*	-0.0028
COc1ccccc1-n1c(CNc2c(C)cccc2C)nnc1SCC(=O)N1CCOCC1	-0.61	1.1	-5	1	1	0.33
CNc1nnc(-c2cc3ccccc3oc2=O)s1	-0.73	0.9	12	0.8	16	-0.34
SMILES	D1 mod	CYP2C9 act	CYP2C9 inhib	CYP2C19 act	CYP2C19 inhib	DAT uptake mod
CC(=O)c1ccc(-c2ccccc2[C@H]2[C@H]3C=CC[C@@H](C)[C@@H]3C(=O)N2Cc2ccccc2)cc1	.	.	.	.	.	0.29
Cc1ccc(NC(=O)CN(C)C(=O)CSc2nc3ccccc3o2)cc1	.	0.7	32	0.8	22	.
O=C(c1ccc2c(c1)OCO2)N1CCN(c2ccccc2)CC1	0.16	0.5	45	0.1	88*	0.14
COc1ccc(-n2c(C)cc(C(=O)CSc3nn4c(=O)c(C(C)(C)C)nnc4s3)c2C)cc1	-0.42	0.2	78*	0.4	58*	0.21
CC1CCN(C(=O)c2ccc3c(c2)OCCO3)CC1	0.21	1	4	0.6	44	6.7*
O=C1N=C2SCCN2/C1=C\c1ccccc1Cl	.	1	-2	1.1	-8	-0.012
Nc1nnc(SCc2ccc(F)cc2)s1	0.21	0.7	33	0.3	70*	0.031
COc1cccc(C(=O)Nc2ccccc2N2CCOCC2)c1	-0.014	0.5	53*	0.4	62*	0.95
COc1ccc(/C(N)=C/C(=O)C(C)(C)C)cc1	.	0.6	42	0.3	74*	0.0077
COc1ccc(C)cc1-n1c(N)c(C#N)c(C#N)c1-c1ccc(OC)c(OC)c1OC	-0.61	0.5	50*	0.7	26	1.2
COc1ccc(CN2CCCCC2c2cccnc2)c(OC)c1C (stereo unspecified)	0.089	0.9	5	0.6	38	0.36
O=C(c1ccccc1)c1nc[nH]c1C(=O)Nc1ccccc1	.	0.9	9	0.9	15	-0.32
COC(=O)c1ccc(-c2cc(C(=O)O)c3cc4c(cc3n2)OCCO4)cc1	-1.3	1	0	0.9	15	-0.48
COc1ccccc1CCn1cnc2c3cc(C)ccc3n(C)c2c1=O	.	0.3	71*	0.1	93*	0.75
Cc1cc(C)cc(NC(=O)c2cccn2-c2ncc(C(F)(F)F)cc2Cl)c1	.	0.8	20	0.5	50	0.23
CC(C)c1ccc(NC(=O)c2cccnc2)cc1	.	0.9	14	1	0	-0.65
O=C(CCCn1c(=S)[nH]c2cc3c(cc2c1=O)OCO3)N1CCN(C2CCCCC2)CC1	.	0.5	50*	0.9	9	0.45
Cc1cc(C(=O)CN2C(=O)c3ccccc3S2(=O)=O)c(C)n1CC1CCCO1 (stereo unspecified)	-5.7*	1.3	-30	1	2	0.63
COc1cc(CC2COC(c3ccc(O)c(OC)c3)C2COC(C)=O)ccc1O (stereo unspecified)	.	.	.	.	.	0.032
OCCNc1nc(-c2cccnc2)nc2ccccc12	.	0.9	8	0.9	15	0.014
O=c1c2ccccc2ncn1CCCOc1ccccc1[N+](=O)[O-]	.	0.6	42	0.5	52*	-0.69
O=C(Cn1nc(-c2ccccc2)nc1-c1ccccc1)OC1CCCCC1	.	.	.	.	.	1.1
COC(=O)CSc1nnc(CNc2nc(-c3ccccc3)cs2)n1C	.	.	.	.	.	0.066

Screens (PubChem)
